Screens as filed in PubChem.
p53 PUMA act = mutant p53 pathway reactivation | activation, % at 9.98 µM | SW480 PUMA-promoter luciferase | 28,000 compounds, 1.5% hits; in the data active means activation above about 52%
STAT3 binder = binders of human STAT3 | calls only | 17,000 compounds, 0.2% hits | Small molecule microarray, His-STAT3 binding, anti-His fluorescence | P40763;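 active means compounds whose four printed spots each show fluorescence over background unusually high for their array block, chance value under 7%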
Target sequence (P40763 whole entry, looked up): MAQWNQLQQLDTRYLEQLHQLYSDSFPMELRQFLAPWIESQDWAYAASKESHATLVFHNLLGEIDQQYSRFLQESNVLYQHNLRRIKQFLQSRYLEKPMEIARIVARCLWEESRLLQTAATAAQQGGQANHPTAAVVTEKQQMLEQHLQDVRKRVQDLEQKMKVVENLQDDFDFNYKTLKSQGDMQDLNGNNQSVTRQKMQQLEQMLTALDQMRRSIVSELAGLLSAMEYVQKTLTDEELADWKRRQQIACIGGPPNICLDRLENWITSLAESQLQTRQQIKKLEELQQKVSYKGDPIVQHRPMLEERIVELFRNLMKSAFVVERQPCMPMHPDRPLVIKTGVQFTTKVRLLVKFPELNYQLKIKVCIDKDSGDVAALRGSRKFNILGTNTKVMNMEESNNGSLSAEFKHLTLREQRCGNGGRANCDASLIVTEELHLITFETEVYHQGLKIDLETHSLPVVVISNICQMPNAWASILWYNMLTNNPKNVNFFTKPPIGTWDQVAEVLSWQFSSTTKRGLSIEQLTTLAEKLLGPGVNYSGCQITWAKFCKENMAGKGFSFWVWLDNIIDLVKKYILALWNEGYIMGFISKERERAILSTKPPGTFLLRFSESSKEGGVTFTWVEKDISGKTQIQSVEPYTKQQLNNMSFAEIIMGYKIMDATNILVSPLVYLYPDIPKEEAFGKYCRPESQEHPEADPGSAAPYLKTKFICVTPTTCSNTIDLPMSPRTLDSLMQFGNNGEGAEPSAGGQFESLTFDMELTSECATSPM
mut p53 SMM = mutant p53 (human) binding; small molecule microarray binding, anti-GST fluorescence; calls only; 17,000 compounds, 0.4% hits; AID 624136;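 active means compounds whose four printed spots each glow above background more than chance allows, each with a p-value under 7%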
Myc binder = c-Myc (human) binding; P01106; small molecule microarray, His-c-Myc binding, anti-His fluorescence; calls only; 17,000 compounds, 1.5% hits; AID 624141;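 active means spot fluorescence over background with P-value below 7% in all four replicate spots, showing protein binding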;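 further: score is binary with 100 for all four spots passing and 0 otherwise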
NFkB binder = binders of human NF-kappa-B p105. P19838. Small molecule microarray, anti-His fluorescence binding. calls only. 17,000 compounds, 1.3% hits. AID 624139;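 active means spot fluorescence over background significantly raised, with a chance value under 7% in all four replicate spots of the compound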;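 further: probe protein is his-tagged human p50 processed subunit at 1 µg/ml; raw spot fluorescence signals with no normalization applied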
The depositor's hits bear a star. Rows were chosen to be rich in hits. Some 2.6% of all compounds tested hit in one or more screens of this group.

COC(=O)c1ccccc1Oc1nc(NC(C)C)nc(NC(C)C)n1 was read as p53 PUMA act -12, STAT3 binder inactive, mut p53 SMM inactive, Myc binder inactive and NFkB binder inactive.
`CC(=O)c1ccc(N2CCOCC2)cc1O` gave STAT3 binder inactive, mut p53 SMM inactive, Myc binder inactive and NFkB binder inactive.
Screening C[C@@H]1CC[C@]2(C(=O)O)CC[C@]3(C)C(=CCC4[C@@]5(C)C[C@@H](O)[C@@H](O)C(C)(C)C5CC[C@]43C)C2[C@]1(C)O (some centres not stated) returned p53 PUMA act 7, STAT3 binder inactive, mut p53 SMM inactive, Myc binder inactive and NFkB binder inactive.
For C[C@H](CO)N1C[C@H](C)[C@H](CN(C)C(=O)Nc2ccc(C(F)(F)F)cc2)Oc2c(NC(=O)NC3CCCCC3)cccc2C1=O the results were p53 PUMA act -19, STAT3 binder inactive, mut p53 SMM inactive, Myc binder inactive and NFkB binder inactive.
For CCO[C@H]1OC(C(=O)NC2CC2)=C[C@@H](C(C)(C)C)[C@@H]1CCCO the results were STAT3 binder inactive, mut p53 SMM inactive, Myc binder inactive and NFkB binder inactive.
Screening Cc1ccc2c(c1)c1nc3ccccc3nc1n2CCN1CCOCC1 returned p53 PUMA act -17, STAT3 binder inactive, mut p53 SMM inactive, Myc binder active and NFkB binder inactive.
O=S(=O)(Nc1ccc(O)c(Sc2nc3ccccc3s2)c1)c1cccc2cccnc12 was read as p53 PUMA act -16.
`Cc1cc(C)c(S(=O)(=O)N(C)CC(=O)Nc2ccccc2F)c(C)c1` gave p53 PUMA act 5.
For C[C@@H]1CN([C@H](C)CO)C(=O)c2cccc(NC(=O)Nc3ccc(C(F)(F)F)cc3)c2O[C@H]1CN(C)CC1CC1 the results were p53 PUMA act -13, STAT3 binder active, mut p53 SMM inactive, Myc binder inactive and NFkB binder inactive.
CC(C)NC(=O)Nc1ccc2c(c1)C(=O)N([C@@H](C)CO)C[C@@H](C)[C@H](CN(C)Cc1ccccc1)OCCCC[C@H](C)O2 was read as p53 PUMA act 7, STAT3 binder inactive, mut p53 SMM inactive, Myc binder active and NFkB binder active.
For C[C@@H]1CN([C@@H](C)CO)C(=O)c2cc(NC(=O)Nc3ccccc3)ccc2O[C@@H](C)CCCCO[C@H]1CN(C)Cc1ccncc1 the results were p53 PUMA act -4, STAT3 binder inactive, mut p53 SMM inactive, Myc binder active and NFkB binder inactive.
Screening Cc1c(Cl)cccc1NC(=O)C(C)N(c1ccc(Oc2ccccc2)cc1)S(C)(=O)=O (configuration not stated) returned p53 PUMA act 3.
For Cc1ccc(-c2cc(C(=O)Nc3sc(C)c(-c4ccccc4)c3C(N)=O)c3ccccc3n2)o1 the results were p53 PUMA act 105*.
Cc1cc(-c2ccccc2)nc(SCC(=O)Nc2ccc(SC(F)F)cc2)n1 was read as p53 PUMA act 4.
O=C(CSc1nnc(-c2ccco2)o1)c1ccc2c(c1)OCCO2 was read as p53 PUMA act 11, STAT3 binder inactive, mut p53 SMM inactive, Myc binder inactive and NFkB binder inactive.
For N#Cc1ccccc1OCCCCSc1ncccn1 the results were p53 PUMA act 102*.
For COc1cccc2cc(C(=O)C3C(=O)C(=O)N(c4nc(C)c(C)s4)C3c3ccco3)oc12 (configuration not stated) the results were p53 PUMA act 2, STAT3 binder inactive, mut p53 SMM inactive, Myc binder active and NFkB binder inactive.
For C[C@@H]1CCCCO[C@H](CN(C)C(=O)C2CCCCC2)[C@H](C)CN([C@@H](C)CO)C(=O)c2cc(NS(=O)(=O)c3cccs3)ccc2O1 the results were p53 PUMA act -14, STAT3 binder active, mut p53 SMM inactive, Myc binder inactive and NFkB binder inactive.
O=C(O)CCC(=O)Nc1ccc(Br)c2cccnc12 was read as p53 PUMA act 3, STAT3 binder inactive, mut p53 SMM inactive, Myc binder active and NFkB binder inactive.
